Consider 98 compounds from PubChem BioAssay AID588358 (NMMLSC, 2011).

Among all 310,000 compounds or so, about 1,500 (0.48%) were called active.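 The calls were made as follows: active = binding more than 3 SD below its plate's average and above zero; inconclusive = below that plate limit but binding exactly zero; inactive = the rest.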 The entries come from a sample that favours actives as a whole.

Sequence of Desmoglein-3 (Homo sapiens) (P32926 whole entry, looked up, the tested form may be a part): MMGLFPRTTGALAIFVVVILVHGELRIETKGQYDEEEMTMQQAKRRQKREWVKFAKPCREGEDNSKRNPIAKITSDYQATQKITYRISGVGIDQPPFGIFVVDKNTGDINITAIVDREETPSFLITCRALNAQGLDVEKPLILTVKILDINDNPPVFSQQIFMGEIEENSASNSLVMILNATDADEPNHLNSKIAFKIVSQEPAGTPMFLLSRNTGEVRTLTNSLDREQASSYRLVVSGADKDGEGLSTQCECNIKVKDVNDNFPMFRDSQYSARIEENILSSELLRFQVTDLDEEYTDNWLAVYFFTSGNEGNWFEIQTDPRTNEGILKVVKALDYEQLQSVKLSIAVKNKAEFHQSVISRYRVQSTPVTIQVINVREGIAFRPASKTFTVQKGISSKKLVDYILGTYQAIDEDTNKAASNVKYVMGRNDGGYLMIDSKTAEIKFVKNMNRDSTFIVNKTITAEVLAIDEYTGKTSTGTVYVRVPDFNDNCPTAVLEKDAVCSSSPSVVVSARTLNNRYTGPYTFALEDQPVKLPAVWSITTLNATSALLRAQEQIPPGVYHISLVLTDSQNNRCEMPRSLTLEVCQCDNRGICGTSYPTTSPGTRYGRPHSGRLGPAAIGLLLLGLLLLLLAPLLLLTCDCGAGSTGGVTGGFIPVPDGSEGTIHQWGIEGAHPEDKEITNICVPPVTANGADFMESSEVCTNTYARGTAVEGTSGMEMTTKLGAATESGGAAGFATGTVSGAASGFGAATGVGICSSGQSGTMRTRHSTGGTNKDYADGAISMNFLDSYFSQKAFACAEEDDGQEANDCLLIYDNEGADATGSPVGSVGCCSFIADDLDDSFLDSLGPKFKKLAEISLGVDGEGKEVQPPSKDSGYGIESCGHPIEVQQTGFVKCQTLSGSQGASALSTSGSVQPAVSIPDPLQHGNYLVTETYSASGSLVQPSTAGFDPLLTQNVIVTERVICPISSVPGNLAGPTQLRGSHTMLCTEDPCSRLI

This experiment has as its target Desmoglein-3 (Homo sapiens) (UniProt P32926). As to the kind of experiment: inhibitors of pemphigus antibody binding to DSG3, primary screen, biochemical, bead-based, flow cytometry, scFv-GFP (AID 588358).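 Also: hits lower antibody fragment binding to DSG3.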 The following applies: DSG3-coupled beads, scFv-anti-DSG3-GFP binding, at 10 µM, stronger effect = lower value.
For `CC1C(=O)N(Cc2cn(CC3CCCCC3)nn2)CCS(=O)(=O)N1Cc1ccc(-c2cccc(N(C)C)c2)cc1` (stereo not drawn), the binding (percent of control) was 101% (inactive). The figure for `COc1ccc(C(=O)CCC(=O)Nc2ccc(Cl)cc2)cc1` is 102% (inactive); for `COC(=O)Cn1c(=NC(=O)c2cc(OC)c(OC)c(OC)c2)sc2cc(OC)ccc21` it is 88.6% (active).

`O=C(N/N=C\c1cccnc1)c1cc(-c2ccccc2)nc2c(Cl)cccc12`: the binding (percent of control) was 111% (inactive). Under `C#CCOc1ccc(/C=C2/C(=O)ON=C2C)cc1OCC` stands 111% (inactive). Under `CC(=O)Nc1ccc(NC(=O)CSc2ncnc3c2cnn3Cc2ccccc2)cc1` stands 76.2% (active). The figure for `CN(CCOc1ccccc1)C(=O)c1cc(-c2ccco2)nc2ccccc12` is 105% (inactive); for `Cc1ccc(/C=N/NC(=O)c2cc3ccccc3cc2O)o1` it is 111% (inactive); for `Cc1cnc(C(=O)OCC(=O)Nc2ccc(Cl)cc2Cl)cn1` it is 113% (inactive). Regarding `COc1cccc(-c2nc(CS(=O)CC(=O)NCc3ccc(F)cc3)c(C)o2)c1` (stereo not drawn), the binding (percent of control) is 93.3% (inactive). For the compound `CCCCCCCCC(=O)NCCOc1ccccc1`, the binding (percent of control) is 96.9% (inactive). The figure for `O=C(CCc1ccc(O)cc1)NN=Cc1cc(Br)ccc1O` is 106% (inactive); for `Cc1cccc(NC(=O)CSCC(=O)Nc2nnc(C3CC3)s2)c1` it is 105% (inactive); for `COc1cccc(NC(=O)[C@H](Cc2c[nH]c3ccccc23)NC(=O)[C@@H]2Cc3ccccc3CN2)c1` it is 63.9% (active). Under `CC(=O)c1c(C)n(-c2ccc(N(C)C)cc2)c2ccc(OCC(N)=O)cc12` stands 96.5% (inactive). Under `O=C(COc1ccc(S(=O)(=O)N2CCCC2)cc1[N+](=O)[O-])N1CCCCC1` stands 92.6% (inactive); under `O=C(COC(=O)c1ccc(S(=O)(=O)N2CCCCCC2)cc1)Nc1ccccc1C(F)(F)F`, 109% (inactive); under `O=C(COC(=O)/C=C/c1ccc(Cl)cc1)NC1CCS(=O)(=O)C1` (stereo not drawn), 107% (inactive). `COc1ccccc1NC(=O)C(CC(=O)O)Cc1cc(C)cc(C)c1` (stereo not drawn): the binding (percent of control) was 96.8% (inactive). The figure for `COc1ccc(S(=O)(=O)N(C)C)cc1NC(=O)COC(=O)c1n[nH]c2ccccc12` is 98.8% (inactive). For `COc1ccc2c(c1)c1ncn(Cc3ccccn3)c(=O)c1n2C`, the binding (percent of control) was 112% (inactive).

Turning to `O=C(Nc1nnc(S(=O)(=O)N2CCCCCC2)s1)c1cccc(Br)c1`, the binding (percent of control) is 102% (inactive). Under `Cc1ccc(S(=O)(=O)N2CCOCC2)cc1NC(=O)c1ccncc1` stands 96.3% (inactive); under `O=[N+]([O-])c1ccc(N/N=C/c2ccccc2)cc1`, 102% (inactive); under `CC(C)CCOc1ccc(C(=O)Nc2cc(S(=O)(=O)N3CCOCC3)ccc2N2CCOCC2)cc1`, 102% (inactive).

Regarding `O=C(NC(Cc1ccccc1)C(=O)N1CCCC(C(F)(F)F)C1)c1ccccc1` (stereo not drawn), the binding (percent of control) was 93.4% (inactive).

In the case of `CC(=O)Nc1c(-c2ccc(C)cc2)nc2ccc(Cl)cn12`, the binding (percent of control) was 98.5% (inactive). In the case of `FC(F)(F)C1CCCN(c2nsc3ccccc23)C1` (stereo not drawn), the binding (percent of control) is 59.3% (active). Under `COCOCCn1cc(CN2CCS(=O)(=O)N(Cc3ccc(-c4cccc(N(C)C)c4)cc3)C(CC(C)C)C2=O)nn1` (stereo not drawn) stands 101% (inactive); under `COc1ccc(NC(=O)CCCOc2ccc(C(C)=O)cc2)cc1S(=O)(=O)N1CCCCC1`, 109% (inactive).

`O=C(OCc1ccccc1)N1CCC2CC1c1cc(N3CCN(S(=O)(=O)c4cc(Cl)cc(Cl)c4)CC3)ccc12` (stereo not drawn): the binding (percent of control) is 100% (inactive).

Take `CCc1c(N=O)c(-c2ccccc2)n(O)[n+]1[O-]`: the binding (percent of control) is 95.9% (inactive). Under `CNC(=O)C1CN(C(=O)c2cccc(S(=O)(=O)N3CCc4ccccc43)c2)c2ccccc2O1` (stereo not drawn) stands 103% (inactive). Under `CN(C(=O)COC(=O)c1nc(Cl)ccc1Cl)C1CCS(=O)(=O)C1` (stereo not drawn) stands 109% (inactive); under `O=S(=O)(c1ccccc1)c1nc(-c2ccccc2F)oc1NCc1cccnc1`, 91.8% (active).

In the case of `COc1ccc(OC)c(C(=O)NC2CCCc3c2cnn3-c2cc(C)cc(C)c2)c1` (stereo not drawn), the binding (percent of control) is 96.8% (inactive). `CC(C)c1cc(C(=O)N(C)C2CCCN(Cc3ccccc3F)C2)n(C)n1` (stereo not drawn): the binding (percent of control) was 96.7% (inactive).

For `Cc1ccc(-c2ccc(/C=N/NC(=O)CN3CCOCC3)o2)cc1[N+](=O)[O-]`, the binding (percent of control) was 101% (inactive). The figure for `O=C(COc1ccc(Cl)cc1)N1CCN(S(=O)(=O)c2ccc(Cl)cc2)CC1` is 66.4% (active); for `COc1ccc(CCNC(=O)c2cnc(Cl)c(Cl)c2)cc1` it is 97.2% (inactive); for `COc1ccc(-n2cc(CN(C)Cc3n[nH]c(=O)[nH]3)c(-c3cccc(F)c3)n2)cc1` it is 103% (inactive). On to `Cc1ccc(S(=O)(=O)NN=C2CC(C)(C)CC(=O)C2(C)C)cc1`, for which the binding (percent of control) was 98.4% (inactive). Take `COc1ccc(Cl)cc1NC(=O)CN(C)C(=O)c1cn(-c2ccccc2)nc1-c1cccs1`: the binding (percent of control) is 112% (inactive).

For `CN(CC(=O)Nc1ccccc1[N+](=O)[O-])Cc1ccc(Br)cc1`, the binding (percent of control) is 104% (active). Under `Cc1cccc(N2CCN(S(=O)(=O)c3ccc(-c4cc(C)no4)s3)CC2C)c1` (stereo not drawn) stands 96.5% (inactive); under `CCOc1cc(N2CCOCC2)c(OCC)cc1NC(=O)COc1cccc(Cl)c1`, 96.8% (inactive). The figure for `Cc1ccc(NC(=O)CN2CCc3ccccc3C2)cc1C` is 120% (inactive); for `O=C(N/N=C/c1ccc([N+](=O)[O-])cc1)C(=O)N1CCCC1` it is -16.9% (active); for `CC1(C)OC(=O)C2=C(CC(c3ccccc3)OC2CCc2ccccc2)O1` (stereo not drawn) it is 109% (inactive). Under `COCCn1c(SCC(=O)Nc2ccc(F)cc2F)nc2c(c1=O)SCC2` stands 103% (inactive); under `CN(C)S(=O)(=O)c1cccc(-c2nn(-c3ccccc3)cc2/C=C2\SC(=S)N(CC(=O)O)C2=O)c1`, 34.1% (active). In the case of `C[C@H]1CN([C@@H](C)CO)C(=O)CCCn2nncc2CO[C@@H]1CN(C)Cc1ccc(Oc2ccccc2)cc1`, the binding (percent of control) was 101% (inactive). The figure for `C[C@@H]1CN([C@@H](C)CO)C(=O)c2c(c3ccccc3n2C)-c2ccccc2CO[C@H]1CN(C)C(=O)C1CC1` is 101% (inactive); for `COc1ccc(NC(=O)CSc2nnnn2-c2cccc(OC)c2)cc1` it is 92.2% (inactive); for `O=C(C1=C(O)C(=O)N(Cc2ccccc2)C1c1cccnc1)c1ccco1` (stereo not drawn) it is 64.8% (active). Consider `O=C(Cc1ccc([N+](=O)[O-])cc1)NCCS(=O)(=O)N1CCN(c2ccccc2)CC1`, for which the binding (percent of control) is 97.2% (inactive). Under `Cc1ccc(S(=O)(=O)NCCNC(C)c2ccc(Br)cc2)cc1` (stereo not drawn) stands -19.8% (active); under `Cc1cccc2c1cnn2C(=O)CCC(=O)NC1CCCCC1`, 102% (inactive). Take `COc1ccc(CCNC(=S)N2CCN(S(=O)(=O)c3ccc(F)cc3)CC2)cc1`: the binding (percent of control) was 63.3% (active). As to `O=C(NCCOc1ccccc1)N1[C@H]2CC[C@@H]1C=C(c1ccc(F)cc1OCc1ccccc1)C2`, the binding (percent of control) is 107% (inactive).

As to `C=CCn1c(C)cc(C2=NNC(=NCC)SC2)c1C`, the binding (percent of control) was 80.2% (inactive). Consider `COc1ccc([C@H]2C[C@@H](n3cc(COC(=O)c4ccccc4)nn3)[C@H](O)CN2C(=O)c2cccs2)cc1`, for which the binding (percent of control) is 106% (inactive). On to `Cc1ccccc1OS(=O)(=O)c1cccc([N+](=O)[O-])c1`, for which the binding (percent of control) is 100% (inactive).

As to `CCOC(=O)c1c(CN2CCOCC2)n(-c2ccccc2)c2ccc(O)cc12`, the binding (percent of control) is 107% (inactive). The figure for `Cc1cccc(C(=O)Nc2nnc(S(=O)(=O)N3CCCCCC3)s2)c1` is 29.9% (active); for `Cc1cc2cc(CNC(=O)c3ccc(S(=O)(=O)N4CCOCC4)cc3)ccc2[nH]1` it is 95.4% (inactive); for `CC1CCCC(NC(=O)COC(=O)c2ccccc2C(=O)N(C)C2CCCCC2)C1C` (stereo not drawn) it is 98.5% (inactive).

In the case of `O=c1c2[nH]c3ccc(Cl)cc3c2ncn1Cc1ccccn1`, the binding (percent of control) was 51% (active). Under `Cc1ccc(S(=O)(=O)N2C[C@@H](C)[C@]3(C2)[C@H](O)[C@H](OC(=O)NCc2ccccc2)C[C@H]2C(=O)N(c4ccccc4)C(=O)[C@H]23)cc1` stands 111% (inactive); under `COc1cc(NC(=O)C2=C(C)OCCS2)c(Cl)cc1C(=O)NCCCN1CCCC(C)C1` (stereo not drawn), 105% (inactive); under `CN1CCN(c2ccncc2S(=O)(=O)N2CCCC2)CC1`, 102% (inactive). For `NC(=S)NN=Cc1ccc(OC(=O)COc2cc(Cl)c(Cl)cc2Cl)cn1`, the binding (percent of control) is 102% (inactive).

For `Cc1cc(C)c2cc(C#N)c(N3CCNCC3)nc2c1`, the binding (percent of control) is 105% (inactive). The figure for `O=C1CCC(C(=O)N2CCCCO2)CN1Cc1cccc(C(F)(F)F)c1` (stereo not drawn) is 90.7% (active); for `CCOC(=O)c1cc(-c2sc(NC(=O)c3ccccc3)nc2C)n(CCO)n1` it is 96.7% (inactive); for `O=C(C1=C(O)C(=O)N(Cc2ccccc2)C1c1ccco1)c1ccco1` (stereo not drawn) it is 108% (inactive).

With `O=C(CC(CC(=O)c1ccccc1)c1ccco1)c1ccccc1`, the binding (percent of control) was 99.4% (inactive). The figure for `Cc1nc(-c2ccc(Cl)cc2)sc1C(=O)CBr` is 63.4% (active); for `COc1cc(-c2nnn(CC(=O)NCc3ccccc3)n2)cc(OC)c1OC` it is 89.3% (inactive). Consider `CN(C)C(CNC(=O)c1cc(Br)c(Br)s1)c1ccco1` (stereo not drawn), for which the binding (percent of control) was 99.7% (inactive). Under `COc1cccc(/C=N/Nc2ccc(Cl)nn2)c1` stands 98.6% (inactive); under `Cc1ccc(-n2nc3cc(C)c(NC(=O)c4cccnc4)cc3n2)cc1`, 78.3% (active). Under `CN(c1ccccc1)S(=O)(=O)c1ccc(C(=O)NCc2cccnc2)cc1` stands 97.8% (inactive); under `Cc1cc(C)n(-c2ccc3nncn3n2)n1`, 99% (inactive). The figure for `Cc1ccc(C(=O)OCC(=O)NC2CCCCCCC2)cc1C` is 97% (inactive). In the case of `C#CCOc1ccc(/C=C2/C(=O)NN(c3ccccc3)C2=O)cc1OC`, the binding (percent of control) was 81.6% (active). With `Cc1cccc(NC(=O)Nc2ccc3c(c2)OCO3)n1`, the binding (percent of control) was 134% (inactive). For `Cc1ccc(Oc2cnn(-c3ccccc3)c(=O)c2Br)cc1`, the binding (percent of control) was 117% (inactive).

As to `C=CCN(CC=C)S(=O)(=O)c1ccc(C(=O)Nc2sc3c(c2C(N)=O)CCCCC3)cc1`, the binding (percent of control) was 110% (inactive). Under `Cc1ccc(NC(=O)Cn2c(C)csc2=O)cc1` stands 92.9% (inactive); under `Cc1ccc2nc(SCC(=O)NC3CCCC3)[nH]c2c1`, 81.4% (inactive).

For the compound `Cc1cnc(C(=O)Oc2cccc(Cl)c2Cl)cn1`, the binding (percent of control) is -19.6% (active). As for `O=C(Cn1nnc(-c2ccccc2)n1)NC(=O)NC1CCCC1`, the binding (percent of control) is 102% (inactive). Under `Cc1ccc2c(cnn2C(=O)CCC(=O)NC2CCCC2)c1` stands 53% (active); under `CC(OC(=O)c1cccc(S(=O)(=O)N2CCOCC2)c1)C(=O)NCC1CCCCC1` (stereo not drawn), 106% (inactive); under `Cc1csc(SCC(=O)Nc2ccc(C)c(S(=O)(=O)N(C)C)c2)n1`, 100% (inactive). Under `O=[N+]([O-])c1ccc(N2CCN(c3ccc(O)cc3)CC2)c(Cl)c1` stands 101% (inactive).

As for `COc1cc(OC)cc(C(=O)NCCSCc2ccc(Cl)cc2)c1`, the binding (percent of control) was 76.3% (active).
